Assay outcomes from PubChem.
Hits are enriched below; roughly 7% of the tested compounds scored in any of these assays.
DRD3 agonist: agonists of human D3 dopamine receptor. AID 652048. hit rate 0.58% among 410,000. D3R DiscoveRx beta-arrestin cells, luminescence, 90 min. max activation, %; in the data active means max activation above about 30%
Target sequence (P35462 whole entry, looked up): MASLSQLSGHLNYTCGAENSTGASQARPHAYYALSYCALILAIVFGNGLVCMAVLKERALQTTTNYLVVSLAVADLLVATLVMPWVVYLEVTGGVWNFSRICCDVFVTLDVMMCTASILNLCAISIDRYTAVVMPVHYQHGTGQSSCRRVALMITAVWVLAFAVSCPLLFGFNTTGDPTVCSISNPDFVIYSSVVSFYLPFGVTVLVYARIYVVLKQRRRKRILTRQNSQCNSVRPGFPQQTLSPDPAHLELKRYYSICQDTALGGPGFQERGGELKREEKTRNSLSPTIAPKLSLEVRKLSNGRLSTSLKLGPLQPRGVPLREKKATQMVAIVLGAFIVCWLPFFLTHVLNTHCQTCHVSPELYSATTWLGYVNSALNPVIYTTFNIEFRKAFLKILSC
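Agonist mode: compounds and dopamine controls were applied to plated cells for 90 min at 37 degrees C after an overnight attachment at 1500 cells/well. Luminescent read-out followed 30 - 60 minutes at room temperature with DiscoveRx detection reagent.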
D3 antag: antagonists of human D3 dopamine receptor | P35462 | D3R cells, DiscoveRx beta-arrestin luminescence, antagonist mode; stronger effect = lower value | max response, negative = inhibition, % | hit rate 2.5% among 360,000 | AID 652054; in the data active means max response below about -50%; inconclusive means no clear call, values can overlap the other calls
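Cells expressing the human receptor were seeded at 1500 cells/well, incubated overnight at 37 degrees C in 5% CO2, then exposed to library compounds with dopamine controls for 90 minutes at 37 degrees C before luminescent detection.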
ATXN viability: cell viability loss in ATXN counter-screen; S2 cells (HEK-293 line with an ATXN2-luciferase reporter) viability, CellTiter-Fluor protease fluorescence, 24 h; hit rate 0.49% among 400,000; Potency, µM (series often up to 56.7 µM), most hits filed as cytotoxic; further: nearly all actives have a fitted effect of over 40% in size
ATXN2 expr inh: inhibitors of ATXN2 expression. Potency, µM (top dose mostly 57 µM), actives largely listed as inhibitors. HEK-293 ATXN2-luciferase reporter, luminescence, 24 h. hit rate 0.72% among 360,000. AID 1745845; further: nearly all actives have a fitted effect of over 55% in size
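qHTS (up to 57 uM final) was run with 24 h compound exposure of reporter cells at 37 °C. Each well was multiplexed: SteadyGlo luminescence measured ATXN2-luciferase expression after a fluorogenic Gly-Phe-AFC viability readout (25 uM final).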
IL1B secr inh: blocks inflammasome-driven IL-1 beta release; THP-1 LPS/ATP IL-1B secretion, AlphaLISA, 16 h; stronger effect = lower value; activity change, % at 57.5 µM; hit rate 4.7% among 360,000; in the data active means activity change below about -50%; inconclusive means mostly about -30% to -49%
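THP-1 cells pretreated 1 hr with compounds (up to 57.5 uM final), then stimulated with LPS (250 ng/mL final) plus ATP (1.25 mM final); secreted IL-1B measured by AlphaLISA after 16 hr, decreased signal indicating inhibition.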
Integrin act MD: integrin-mediated muscular dystrophy alleviation activation; alpha7betagal myoblasts, beta-gal FDG fluorescence, 48 h; hit rate 0.064% among 350,000; AID 624291; Potency, µM (series often up to 38.3 µM), actives largely listed as activators; further: nearly all actives have a fitted effect of over 60% in size
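Alpha7betagal+/- myoblasts (passage 13) were plated 16-24 hr, then exposed to compounds (1:260 dilution of DMSO stock) for 48 hours at 37C. After MPER lysis, β-galactosidase reporter activity was read as FDG fluorescence (ex 480/em 540) after 30 minutes.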
Numbers stand for hits; ! = repeats disagree; [ ] = remark or other dose. Unless noted, the call rests on the fitted dose curve; in most records, active means well fitted curve in the direction sought with a large enough effect; inconclusive means small, poorly fitted or top-dose-only effect, or another doubt; inactive means no such curve, though single readings can be large; an effect the other way counts as inactive or inconclusive.

Screening O=C(Cn1sc2ccccc2c1=O)Nc1ccc(Br)cc1 returned DRD3 agonist inactive, D3 antag inactive, ATXN viability inconclusive, ATXN2 expr inh inactive, IL1B secr inh -98 and Integrin act MD inactive.
For COc1cc(-c2cc(C(=O)NCCc3ccc(S(N)(=O)=O)cc3)c3ccccc3n2)cc(OC)c1OC the results were DRD3 agonist inactive, D3 antag inactive, ATXN viability inactive, ATXN2 expr inh inactive, IL1B secr inh -52 and Integrin act MD inactive.
For Cc1nn(-c2ccccc2)c2nc(-c3ccccc3)cc(C(=O)N3CCOCC3)c12 the results were DRD3 agonist inactive, D3 antag inactive, ATXN viability inactive, ATXN2 expr inh inactive, IL1B secr inh -74 and Integrin act MD inactive.
For Cc1c(NC(=O)COC(=O)C2CC3C=CC2C3)c(=O)n(-c2ccccc2)n1C (stereo not drawn) the results were DRD3 agonist inactive, D3 antag -76, ATXN viability inactive, ATXN2 expr inh inactive, IL1B secr inh inactive and Integrin act MD inactive.
Cc1cc([N+](=O)[O-])cc2ncccc12 was read as DRD3 agonist inactive, D3 antag -75, ATXN viability inactive, ATXN2 expr inh inactive, IL1B secr inh inactive and Integrin act MD inactive.
Cc1noc2ncnc(Sc3ccc(Cl)cc3)c12 was read as DRD3 agonist inactive, D3 antag inactive, ATXN viability inconclusive, ATXN2 expr inh inactive, IL1B secr inh -115 and Integrin act MD inactive.
`CC(=O)c1cccc(NC(=O)CSc2nnc3ccc(-c4ccc(F)cc4)nn23)c1` gave DRD3 agonist inactive.
For O=C(NCc1nnc2n1CCN(Cc1cc3c(cc1Cl)OCO3)CC2)C1CCOC1 (stereo not drawn) the results were ATXN viability inactive.
Screening O=C(CNC1CCCCC1)Nc1cccc(C(F)(F)F)c1 returned DRD3 agonist inactive, D3 antag inactive, ATXN viability inconclusive, ATXN2 expr inh inactive, IL1B secr inh -77 and Integrin act MD inactive.
Screening CC1NC(=O)NC1CCCCCC(=O)Nc1ccc(F)cc1 (stereo not drawn) returned DRD3 agonist inactive, D3 antag inactive, ATXN viability inactive, ATXN2 expr inh inactive, IL1B secr inh -97 and Integrin act MD inactive.
For CC(c1ccccc1)N1CCC(CNC(=S)Nc2cccc(Cl)c2)C1 (stereo not drawn) the results were DRD3 agonist inactive, D3 antag inconclusive, ATXN viability inconclusive, ATXN2 expr inh inconclusive, IL1B secr inh -80 and Integrin act MD inactive.
`CCN(Cc1ccccc1)C(=O)c1oc2ccc(S(=O)(=O)N3CCOCC3)cc2c1C` gave DRD3 agonist inactive, D3 antag inactive, ATXN viability inactive, ATXN2 expr inh inactive, IL1B secr inh -52.8 and Integrin act MD inactive.
`COc1ccc(C2C(C(=O)c3sc(C)nc3C)=C(O)C(=O)N2CCCn2ccnc2)cc1` (stereo not drawn) gave DRD3 agonist inactive, D3 antag inactive, ATXN viability inactive, ATXN2 expr inh inactive, IL1B secr inh inactive and Integrin act MD inconclusive.
Screening Cc1cc(NS(=O)(=O)c2c(C)c(C)cc(C)c2C)no1 returned DRD3 agonist inactive, D3 antag inactive, ATXN viability inactive, ATXN2 expr inh inactive, IL1B secr inh inactive and Integrin act MD inconclusive.
CCOc1ccc(C(=O)Nc2ccc(-c3nc4cc(C(C)C)ccc4o3)cc2)cc1Cl was read as DRD3 agonist inactive, ATXN viability inactive and ATXN2 expr inh inactive.
Screening Cc1cc(C)n(-c2nnc(NC(C)(C)C)nn2)n1 returned DRD3 agonist inactive, D3 antag inactive, ATXN viability inactive, ATXN2 expr inh inactive, IL1B secr inh inactive and Integrin act MD inactive.
C=CCNC(=S)N/N=C(\C)c1ccccn1 was read as DRD3 agonist inactive, D3 antag -90, ATXN2 expr inh inactive, IL1B secr inh inactive and Integrin act MD inactive[7.66 µM].
For CCN(CC)C(=O)OCc1c(-c2ccccc2)ncc2ccccc12 the results were DRD3 agonist inactive, D3 antag inactive, ATXN viability inactive, ATXN2 expr inh inactive, IL1B secr inh inactive and Integrin act MD inactive.
CCN(CC)C(=O)CSc1n[nH]c(=S)n1N was read as DRD3 agonist inactive, D3 antag inactive, ATXN viability inactive, ATXN2 expr inh inactive, IL1B secr inh inactive and Integrin act MD inactive.
For N#CC1=C(N)OC2=C(C(=O)CCC2)C1C1C=CCCC1 (stereo not drawn) the results were DRD3 agonist inactive, D3 antag inactive, ATXN viability inactive, ATXN2 expr inh inactive, IL1B secr inh inactive and Integrin act MD inactive.
For Cc1cc(C)n(CC(O)Cn2c3ccccc3c3ccccc32)n1 (stereo not drawn) the results were DRD3 agonist inactive, D3 antag inactive, ATXN viability inactive, ATXN2 expr inh inactive, IL1B secr inh inactive and Integrin act MD inactive.
`NNC(=O)c1ccccc1CO` gave DRD3 agonist 33.7, D3 antag inactive, ATXN viability inactive, ATXN2 expr inh inactive, IL1B secr inh inactive and Integrin act MD inactive.
CC(=O)c1cccc(N2C(=NC(=O)C3CCCCC3)SC3CS(=O)(=O)CC32)c1 (stereo not drawn) was read as DRD3 agonist inactive, D3 antag inactive, ATXN viability inactive, ATXN2 expr inh inactive, IL1B secr inh inactive and Integrin act MD inactive.
`C=CCN1CCN(C(CC(C)C)c2nnnn2CCOC)CC1` (stereo not drawn) gave DRD3 agonist inactive, D3 antag inactive, ATXN viability inactive, ATXN2 expr inh inactive, IL1B secr inh inactive and Integrin act MD inactive.
`CC(=O)Nc1ccc(S(=O)(=O)NCc2csc(C)n2)cc1` gave DRD3 agonist inactive, D3 antag inactive, ATXN viability inactive, ATXN2 expr inh inactive, IL1B secr inh inactive and Integrin act MD inactive.
For Cc1cc(/C=N/NC(N)=S)c(C)n1-c1cccc(Cl)c1 the results were DRD3 agonist inactive, D3 antag inactive, ATXN viability inconclusive, ATXN2 expr inh inactive, IL1B secr inh inactive and Integrin act MD inactive.
CCOC(=O)C1=C(C)N=C2SC(C(=O)OC)=CC(=O)N2C1c1ccc(F)cc1 (stereo not drawn) was read as DRD3 agonist inactive, D3 antag inactive, ATXN viability inactive, ATXN2 expr inh inactive, IL1B secr inh -61 and Integrin act MD inactive.
For Cc1cc(C)n(-c2nc(NC(C)C)nc(NC(C)C)n2)n1 the results were DRD3 agonist inactive, D3 antag -51, ATXN viability inactive, ATXN2 expr inh inactive, IL1B secr inh inactive and Integrin act MD inactive[7.66 µM].
O=[N+]([O-])/C=C\c1ccc(N2CCCC2)c(F)c1 was read as DRD3 agonist inactive, D3 antag inactive, ATXN viability inconclusive, ATXN2 expr inh inconclusive, IL1B secr inh -55 and Integrin act MD inactive.
